PubChem BioAssay AID1224903 (Bradner/Qi Labs at DFCI, 2016)
Among all 66,000 compounds or so, about 720 (1.1%) were called active. No stated cut-off is given here; in the data, active means normalised signal below about 0.5; inactive means the rest, inconclusive results apart. Many of the other results were omitted from the sample, so actives are more common in it than they were.

Target: Chromobox protein homolog 7 (Homo sapiens) (UniProt O95931)
Test: blockers of CBX7 binding to H3K27me3 peptide – biochemical, AlphaScreen, primary screen (AID 1224903)
Details: AlphaScreen His6-CBX7 / biotin-H3K27me3 peptide binding, stronger effect = lower value; z-score: measured here: z-score of CBX7 signal

Chain of Chromobox protein homolog 7 (Homo sapiens) (O95931 whole entry, looked up): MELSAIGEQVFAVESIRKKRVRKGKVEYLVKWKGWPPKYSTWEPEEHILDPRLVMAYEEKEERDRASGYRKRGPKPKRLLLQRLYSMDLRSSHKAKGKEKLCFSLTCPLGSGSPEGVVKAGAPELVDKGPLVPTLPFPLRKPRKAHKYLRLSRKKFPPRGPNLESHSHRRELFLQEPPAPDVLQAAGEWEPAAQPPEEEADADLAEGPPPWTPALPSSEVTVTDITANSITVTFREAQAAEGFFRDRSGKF

Row | SMILES | normalised signal (fraction of DMSO) | z-score
1 | Cc1ccn2c(NC3CCCCC3)c(-c3cccs3)nc2c1 | 0.819 (inactive) | -1.46
2 | CCOC(=O)c1ccc(NC(=O)c2c(NCc3cccs3)sc3c2CCCC3)cc1 | 0.674 (inactive) | -4.57
3 | Cc1ccc2c(c1)C(c1ccc(F)cc1)N(C(=O)c1ccc(C)c(C)c1)CC(=O)N2 (centres undefined) | 0.316 (active) | -6.53
4 | COc1ccc(S(=O)(=O)NCCc2c(C)[nH]c3ccc(C)cc23)cc1C | 0.907 (inactive) | -1.43
5 | CCCCCC(O)(CCN1CCCCC1)c1ccccc1 (centres undefined) | 1.09 (inactive) | 2.44
6 | COCCN1Cc2cccc(C(=O)NC3CCCC3)c2C1=O | 1.06 (inactive) | 0.062
7 | N#Cc1nc(COc2ccc(Cl)cc2)oc1N1CCCC1 | 0.728 (inactive) | -11.9
8 | Cn1cc(CC(=O)N2CCN(c3ccccn3)CC2)c2ccccc21 | 0.973 (inactive) | -0.31
9 | CC(C)NC(=O)c1ccc2nc(-c3ccccc3)c(-c3ccccc3)nc2c1 | 1.07 (inactive) | 0.662
10 | CCOC(=O)c1cc(-c2ccccc2)n(-c2cccc(C(=O)Nc3nccs3)c2)c1C | 0.944 (inactive) | -1.01
11 | Cc1ccc(Cn2nnc3c(=O)n(Cc4c(F)cccc4Cl)cnc32)cc1 | 0.864 (inactive) | -2.23
12 | CC(C)N(CCCNC(=O)C1CCC(=O)N1Cc1ccc(F)cc1)Cc1ccccc1 (centres undefined) | 0.995 (inactive) | -0.146
13 | CCN1CCN(CCCNC(=O)c2ccc3c(c2)N(Cc2ccc(F)cc2)CCS3)CC1 | 0.904 (inactive) | -4.6
14 | CCOc1ccc2nc(C)cc(Nc3ccc(OC)c(OC)c3)c2c1 | 0.818 (inactive) | -2.64
15 | COc1ccc(CCNC(=O)c2cn(-c3ccc(Cl)cc3)c(=O)c3ccccc23)cc1OC | 1.03 (inactive) | 0.92
16 | CCCNC(=O)c1ccc2c(c1)N(Cc1ccccc1)C(=O)c1ccccc1S2(=O)=O | 1.14 (inactive) | 2.25
17 | Cc1ccc(C)c(CN2C(=O)CSc3ccc(C(=O)NCCCN4CCCCCC4)cc32)c1 | 0.98 (inactive) | -0.433
